# High-throughput results as filed in PubChem.
# NALP3 yeast inh: blocks the NALP3 inflammasome reconstituted in yeast | 330,000 tested, 0.39% active | Yeast reconstituted NLRP3/ASC/caspase-1, beta-gal luminescence, 24 h | inhibition, % at 10 µM | AID 2825;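 active = inhibition of 50% or more; inactive = inhibition below 50%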;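 also: plate controls were induced DMSO wells for no effect and uninduced yeast grown without galactose for full effect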
# PolyA inh: yeast polyadenylation inhibition; S. cerevisiae SKY197-pL101 polyadenylation reporter, beta-gal luminescence; efflux-impaired pdr1/pdr3 knockout yeast; score 100 = 6 SD above DMSO; activity score, % at 12 µM; 300,000 tested, 0.02% active;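 active = lowest replicate activity score at least 50, where 100 means six control SD above control mean; inconclusive = lowest score under 50 but half or more replicates reach 50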;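 also: yeast exposed to compound for 9 h at 30 °C; higher score means more reporter readthrough which indicates perturbed polyadenylation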
# EBNA-1 inhibitor: blocks EBNA-1 binding to DNA; EBNA-1 DNA binding, fluorescence polarization; inhibition, % at 14.8 µM; 300,000 tested, 0.34% active; AID 1950; in the data active = inhibition above about 28%
# NALP1 yeast inh: blocks the NALP1 inflammasome reconstituted in yeast | S. cerevisiae NALP1/ASC/caspase-1 growth, X-gal OD620, 72 h | inhibition, % at 10 µM | 280,000 tested, 0.61% active | AID 2071; in the data active = inhibition mostly above about 24%, no sharp cut-off; inactive = mostly below about 32%
# ZTA counter: ZTA (EBV) inhibition in EBNA-1 counter-screen; ZTA-DNA binding, fluorescence polarization; inhibition, % at 11 µM; 320,000 tested, 0.15% active; AID 2234; in the data active = inhibition above about 33%
# Target sequence (P03206 whole entry, looked up): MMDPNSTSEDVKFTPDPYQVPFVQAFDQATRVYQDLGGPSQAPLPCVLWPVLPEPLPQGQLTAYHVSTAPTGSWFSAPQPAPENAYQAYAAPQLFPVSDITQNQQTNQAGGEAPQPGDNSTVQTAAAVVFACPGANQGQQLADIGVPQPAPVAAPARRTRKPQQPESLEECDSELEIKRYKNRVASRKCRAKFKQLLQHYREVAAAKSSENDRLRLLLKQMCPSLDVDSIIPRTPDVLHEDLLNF
# dFosB activator: enhances mouse delta FosB homodimer DNA binding | purified delta FosB, TAMRA-CDK5 oligo fluorescence polarization; percent of positive-control signal above neutral wells | activation, % at 25 µM | 340,000 tested, 0.99% active | AID 493131;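 active = mean activation above about 17%, with every replicate also reaching it, limit read from the data, passing the limit was not always enough; inconclusive = only one of the two conditions met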
# Target sequence (P13346 whole entry, looked up): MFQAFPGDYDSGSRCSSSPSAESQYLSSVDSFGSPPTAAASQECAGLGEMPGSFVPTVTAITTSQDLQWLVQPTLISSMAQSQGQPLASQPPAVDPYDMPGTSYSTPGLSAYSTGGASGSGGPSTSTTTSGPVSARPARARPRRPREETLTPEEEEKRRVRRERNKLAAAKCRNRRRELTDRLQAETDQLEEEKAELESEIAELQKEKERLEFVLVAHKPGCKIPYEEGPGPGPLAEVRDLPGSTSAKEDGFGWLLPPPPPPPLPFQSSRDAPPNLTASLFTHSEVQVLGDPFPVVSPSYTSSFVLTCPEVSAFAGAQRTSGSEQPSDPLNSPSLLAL
# EBNA-1 inh conf: EBNA-1 (EBV) inhibition, confirmation | inhibition, % at 14.8 µM | shares compounds with EBNA-1 inhibitor | 830 tested, 35% active | Recombinant EBNA-1 DBD, Cy5-DNA fluorescence polarization | AID 2292;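 active = mean inhibition across replicates above a set limit taken from the earlier primary screen, cut at about 28% in these data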;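 also: plate controls were EBNA-1 protein with DMSO for no effect and wells lacking EBNA-1 for full effect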
# ZTA DNA inh trip: blocks Epstein-Barr virus ZTA in triplicate, EBNA-1 counter-screen; shares compounds with EBNA-1 inhibitor; Zta-ZRE DNA binding, Cy5 fluorescence polarization; inhibition, % at 11.1 µM; 830 tested, under 10 active; AID 2328;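 active = mean inhibition over triplicates above a set limit taken from the primary EBNA-1 screen, cut at about 37% in these data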;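 also: purified full length Zta protein with Cy5 labeled ZRE DNA probe; 0% = Zta with DMSO and 100% = wells lacking Zta protein; inhibitors lower polarization by freeing the labeled DNA probe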
# Active calls of the source: *; ? = inconclusive; . = no result shown. Shown are actives, neighbours in structure and some others; about 2.2% of the full set was active somewhere.
SMILES,NALP3 yeast inh,PolyA inh,EBNA-1 inhibitor,NALP1 yeast inh,ZTA counter,dFosB activator,EBNA-1 inh conf,ZTA DNA inh trip
COc1ccc(N=C2NC(=O)/C(=C/C=C/c3ccccc3)S2)cc1,16.3,10.2,31.9*,.,11.6,2.1,28.8*,16.1
COc1ccc(-c2csc(CCN3N=C(C)CC3=O)n2)cc1,2.2,0.5,8.7,1.9,8.7,-10.5,.,.
COc1ccc(NC2CCCN(C(=O)C3=NN(C)C(=O)CC3)C2)cc1OC (centres undefined),-0.8,5.9,11.8,7.3,2.1,9.8,.,.
CCCCCC1CCC(C(=O)NCCN2CCOCC2)CC1 (centres undefined),18.8,-5.9,9.6,14.6,-4.0,-1.6,.,.
O=C(Nc1ccc(Oc2ccccc2)nc1)C1CCN(Cc2ccccc2)CC1,19.3,4.0,-0.5,15.8,4.0,-12.0,.,.
COCCn1c(SCC(=O)Nc2ccccc2OC)nc2c([nH]c3ccccc32)c1=O,12.6,-8.7,30.2*,11.0,13.3,5.2,-2.5,16.9
C=CCNc1nc(C(=O)OC(C)C(=O)c2ccc(C)cc2)cs1 (centres undefined),9.9,.,.,.,.,-12.0,.,.
COC(=O)c1ccc(NC(=O)c2snnc2-c2ccccc2)cc1,20.7,-2.8,0.3,-30.3,1.7,-10.6,.,.
Cc1cccc(C)c1NC(=O)COc1ccc2c(C)c(Cc3ccccc3)c(=O)oc2c1,2.2,1.5,67.7*,21.9,11.3,-2.2,7.1,-5.3
COc1cc2sc(-c3ccc(S(C)(=O)=O)cc3)c(C#CCO)c2cc1OC,-11.0,.,.,.,.,-5.5,.,.
CCCCN1C(=O)/C(=C/C=C2\Oc3ccccc3N2CC)SC1=S,.,-9.8,.,8.7,.,-14.3,.,.
O=C(Nc1ccc(F)cc1)c1nc(S(=O)(=O)Cc2ccccc2)ncc1Cl,31.9,-70.1,8.0,-12.5,6.5,-3.6,.,.
CC(OC(=O)CCC1CCCC1)C(=O)Nc1ccccc1[N+](=O)[O-] (centres undefined),19.0,12.6,-11.9,.,2.5,-10.3,.,.
O=C1S/C(=C\c2ccccc2)C(=O)N1CC(O)Cn1c2ccccc2c2ccccc21 (centres undefined),.,-1.7,30.0*,27.4,1.4,-9.6,8.8,11.0
Cc1ccc(NC(=O)CSCC(=O)N2CCN(c3cccc(C(F)(F)F)c3)CC2)cc1,30.2,15.3,2.2,.,-5.9,-19.0,.,.
Cc1cc(C)n(-c2ccc(Cl)c(C(=O)OCC(N)=O)n2)n1,7.5,17.8,36.5*,2.2,9.8,-0.9,12.3,7.3
CNC(=O)C1CCN(S(=O)(=O)c2c(C)noc2/C=C/c2ccc(C)cc2)CC1,13.0,8.8,8.0,7.4,-12.7,-2.7,.,.
COC(=O)N/N=C/c1cc(Br)ccc1O,30.1,-24.1,0.8,-5.3,5.2,-3.7,.,.
C=CCn1c(SCC(=O)NC(=O)NCc2ccco2)nc2sc(CC)cc2c1=O,-5.3,27.8,27.8*,-8.9,9.7,-1.2,-5.7,4.3
CCO/C(=C/c1sc2ccc(OC)cc2[n+]1CCCS(=O)(=O)[O-])CC,11.8,13.3,-11.3,5.6,-21.4,-9.8,.,.
COc1ccc(S(=O)(=O)N2CCCCCC2)cc1C(=O)NCc1ccc(C)cc1,-4.2,.,.,.,7.0,-8.4,.,.
NC(=O)c1cc2cc(Cl)ccc2o/c1=N/NC(=O)c1cccs1,-3.8,2.0,7.6,-1.7,-5.5,-14.9,.,.
COc1ccc2nc(NC(=O)CSc3nc(SC)ns3)sc2c1,-21.1,22.6,-9.1,23.6,0.9,9.0,.,.
O=C(CSc1nnc2c3c4c(sc3ncn12)CCCC4)NCc1ccco1,-14.5,-9.9,32.2*,1.6,2.5,2.0,-0.7,0.3
CCOC(=O)COc1cccc2c(=O)n(CC(=O)N3CCc4ccccc43)ccc12,14.6,6.9,36.4*,.,9.4,1.6,17.2,0.6
SMILES,NALP3 yeast inh,PolyA inh,EBNA-1 inhibitor,NALP1 yeast inh,ZTA counter,dFosB activator,EBNA-1 inh conf,ZTA DNA inh trip
COc1ccc(OC)c(NC(=O)CS(=O)(=O)Cc2nc(-c3ccccc3C)oc2C)c1,8.7,9.2,56.8*,34.6,1.0,-5.8,-12.4,-2.2
COc1ccc(NC(=O)c2ccc3c(c2)CCN3S(=O)(=O)c2ccccc2)c(OC)c1,8.9,-4.6,28.3*,19.1,-1.1,3.4,15.1,5.0
CC(=O)/C(=N\Nc1cccc(Cl)c1)Sc1nnc(-c2ccccc2)n1-c1ccccc1,7.9,-3.4,33.3*,8.8,9.2,?,15.6,-7.3
CC(Sc1nn(-c2ccccc2)c(=S)s1)C(=O)NCC1CCCO1 (centres undefined),14.5,.,.,.,-12.0,-1.1,.,.
Cc1ccc(OCCOc2ccc(S(=O)(=O)N3CCCC3)cc2C(N)=O)cc1,6.9,.,.,.,-14.9,5.5,.,.
C/C(=N\NC(=O)c1c(Br)c(C)nn1C)c1ccc(NC(=O)c2ccoc2C)cc1,11.4,22.0,62.5*,32.4,9.1,-3.9,72.4*,8.9
COc1ccc(/C=C/C(=O)Oc2cccc(/C=N/NC(=O)COc3c(C)cccc3C)c2)cc1,10.8,-13.2,39.1*,5.7,3.8,-6.8,73.7*,7.1
O=C(Nc1cccc(NC(=O)c2ccc(F)cc2)c1)c1ccc(F)cc1,15.9,7.4,28.3*,21.9,8.1,0.4,9.8,2.4
O=C(Nc1nc2cc3c(cc2s1)OCCO3)c1ccc(N2C(=O)CCC2=O)cc1,-2.0,-6.6,62.1*,.,-1.6,-3.8,57.4*,22.9
Nc1nc(SCc2ccccc2Cl)nc2nc3c(cc12)CCCC3,-9.2,-4.3,1.7,6.1,-5.5,3.8,.,.
CCCCCNC(=O)c1c[nH]c2ccc(S(=O)(=O)N3CCC4(CC3)OCCO4)cc2c1=O,3.3,-9.9,28.7*,34.9,5.0,-7.2,4.2,2.1
CN(c1ccccc1)S(=O)(=O)c1ccc(Cl)c(C(=O)NCC(c2ccco2)N2CCCC2)c1 (centres undefined),8.8,.,.,.,-6.1,-14.6,.,.
CCc1nonc1NC(=O)c1oc2ccc(C)cc2c1C,13.6,2.8,-2.2,-0.3,-17.1,15.9,.,.
CCc1ccc(N2CC(C(=O)Nc3ccc(S(=O)(=O)NCC4CCCO4)cc3)CC2=O)cc1 (centres undefined),20.6,9.4,94.0*,20.6,9.0,?,28.9*,-17.6
CCOc1cc2nc3c4ccccc4n(C)c3nc2cc1OCC,22.4,10.3,-3.9,23.2,-11.7,-13.1,.,.
CC(C)(C)CNC(=O)[C@]1(C)CCC[C@@]2(C)C3CC[C@@]4(C)C[C@]3(CCC21)CC4=O (some centres undefined),37.0,.,.,.,-9.3,-2.8,.,.
